± gives the standard deviation of the averaged measurements.
Tested on: Caenorhabditis elegans N2 infected with Nematocida parisii ERTm1
Test: progeny production relative to DMSO uninfected control; higher = more progeny despite microsporidia infection (inhibition of infection with low host toxicity)
Conditions: infection time 6 days
How it was run: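 In 96-well plates holding K-medium, E. coli OP50 and 15,000 N. parisii spores/μL, 100 wild-type C. elegans L1 larvae per well were exposed to compound at 100 μM or 40 μM in 1% DMSO for 6 days with shaking at 21°C. Worms were then stained with Rose Bengal, scanned and counted with WorMachine, with three runs per compound and dose. Each value is progeny production as a percentage of the spore-free vehicle condition, averaged over replicates.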

Structure (SMILES) | progeny production (40 µM) [%] | progeny production (100 µM) [%]
CC(C)(C)NC(=O)N[C@H](C(=O)N1C[C@H]2[C@@H]([C@H]1C(=O)NC(CC1CCC1)C(=O)C(N)=O)C2(C)C)C(C)(C)C (some centres not stated) | 3.73 ± 0.22 | 7.69 ± 4.1
O=c1ccc2ncc(=O)n3c2n1CC3CN1CCC(NCc2cc3c(cn2)OCCC3)CC1 (configuration not stated) | 2.13 ± 0.25 | 18.2 ± 18
COc1ccc2c(c1OC)C(=O)OC2C1c2c(cc3c(c2OC)OCO3)CCN1C (configuration not stated) | 5.88 ± 3.7 | 14.7 ± 9.2
CC(C)(C)NC(=O)[C@@H]1CN(Cc2cnc3occc3c2)CCN1C[C@@H](O)C[C@@H](Cc1ccccc1)C(=O)N[C@H]1c2ccccc2C[C@H]1O | 8.87 ± 0.17 | 8.42 ± 0.9
CCc1cc(CCCOc2c(C)cc(-c3noc(C(F)(F)F)n3)cc2C)on1 | 5.28 ± 4 | 12.5 ± 14
C[C@H]1COc2c(N3CCN(C)CC3)c(F)cc3c(=O)c(C(=O)O)cn1c23 | 5.38 ± 2.2 | 12.8 ± 9.1
CC(=O)O[C@H]1C[C@@]2(C)[C@@H](C[C@@H](O)[C@H]3[C@@]4(C)CC[C@@H](O)[C@@H](C)[C@@H]4CC[C@@]32C)/C1=C(\CCC=C(C)C)C(=O)O | 6.24 ± 2.3 | 16.9 ± 9.1
COc1c(F)c(F)cc2c(=O)c(C(=O)O)cn(C3CC3)c12 | 6.01 ± 4.3 | 12.9 ± 4.6
C[C@@H](NC(=O)c1cccc(-c2cnc(-c3cc4ccccc4cn3)[nH]2)c1)c1ccc(F)cc1 | 5.74 ± 3.9 | 8.24 ± 5.7
Cc1onc(-c2ccccc2Cl)c1C(=O)N[C@@H]1C(=O)N2[C@@H]1SC(C)(C)[C@@H]2C(=O)O | 2.76 ± 1.9 | 19.1 ± 12
CC(C)C(=O)N[C@H]1[C@H]([C@H](O)[C@H](O)CO)OC(C(=O)O)=C[C@@H]1N=[N+]=[N-] | 5.36 ± 3.2 | 14.6 ± 5.9
NS(=O)(=O)c1ccc(NC(=O)NC(c2ccccc2)c2ccccc2)cc1 | 6.18 ± 1.6 | 16.9 ± 14
CCOC(=O)/C=C/[C@H](C[C@@H]1CCNC1=O)NC(=O)[C@H](CC)n1cccc(NC(=O)c2cc(C)on2)c1=O | 4.38 ± 3.6 | 8.98 ± 7.5
CC[C@@H]1C(=O)OC[C@@H]1Cc1cncn1C | 4.59 ± 1.7 | 11.8 ± 11
Nc1nc(NC2Cc3ccc(F)cc3C2)nc(N2CCCCC2)n1 (configuration not stated) | 5.65 ± 3.6 | 6.63 ± 4.3
O=C(Nc1ccccc1)N(Cc1cc(Br)ccc1O)c1ccc(F)cc1 | 3.85 ± 1 | 17.4 ± 13

Structure (SMILES) | progeny production (40 µM) [%] | progeny production (100 µM) [%]
CC(C)(C)c1ccc(C(Cn2cccc(C(F)(F)F)c2=O)NC2Cc3ccccc3C2)cc1 (configuration not stated) | 1.91 ± 1.3 | 13.4 ± 9.4
C=C(C)n1c(=O)n(Cc2ccccc2C)c2ccccc21 | 6.26 ± 0.83 | 14.5 ± 10
CCCCOC(=O)Nc1cc2nc(C3CCCCC3)[nH]c2cc1N(CC)CC | 6.28 ± 3 | 13.5 ± 8.2
CC1CN(c2ncnc3c2c(-c2ccccc2)cn3-c2ccc(F)cc2)CC(C)O1 (configuration not stated) | 4.39 ± 1.6 | 13.4 ± 13
CCc1nc2ccc(Cl)cn2c1C(=O)NCc1ccc(N2CCC(c3ccc(OC(F)(F)F)cc3)CC2)cc1 | 4.78 ± 2.6 | 6.24 ± 4.5
CC(C)(C)c1ccc(C(=O)NC(=O)N2CCCc3ccccc32)cc1 | 4.23 ± 2.6 | 22.1 ± 18
CC(C)(C)c1cc(C(=O)/C(C#N)=N/Nc2cccc(Cl)c2)no1 | 4.44 ± 0.8 | 13.4 ± 11
CC(Oc1ccc(Cl)cc1Cl)C(=O)NCc1ccc2c(c1)OCO2 (configuration not stated) | 3.27 ± 0.72 | 14.5 ± 9.6
COc1ccc(COc2cc3oc(=O)c4cc(C(C)O)ccc4c3cc2OC)cc1 (configuration not stated) | 5.78 ± 0.94 | 10.9 ± 7
C[C@H]1CC[C@@]2(O)C(C)(C)[C@@H]3CC[C@@]2(C)[C@H]1C3 | 6.77 ± 4.3 | 7.52 ± 7.7
Cc1nc(Nc2ccc(F)cc2)nc(N2CCc3ccccc3C2C)c1C (configuration not stated) | 2.7 ± 0.53 | 20.9 ± 25
CC1(C)[C@H](C(=O)O)N2C(=O)C[C@H]2S1(=O)=O | 4.44 ± 0.8 | 10.7 ± 7.8
O=C(O)c1ccc(-n2nc(-c3ccccc3O)nc2-c2ccccc2O)cc1 | 4.83 ± 3 | 16.7 ± 7.4
CCc1c(O)nc2ccc(F)cc2c1OCC1CCC1 | 6.76 ± 3.3 | 16.2 ± 9.1
O=C1C=C(c2ccccc2)S(=O)(=O)c2ccccc21 | 9.24 ± 1.8 | 38 ± 9.4
